# Measured values taken from article PMC5540273 (PLoS ONE, 2017).
# System: STK33
# Conditions: concentration: 1 μM, replicates: in singlicate; n = 1
# 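Further: KINOMEscan kinase panel screen.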
row,Compound,%Inh
1,Cl.c1ccc(-c2n[nH]cc2-c2ccnc(-c3ccc(CN4CCOCC4)cc3)c2)nc1 [GW776245],0%
2,Cc1nnc(-c2ccc3occ(-c4ccc(S(C)=O)cc4)c3c2)[nH]1 (centres unmarked),0%
3,Cn1ccc2ncnc(Oc3ccc(Nc4nc5ccccc5[nH]4)cc3)c21,0%
4,COc1cc2ncn(-c3cc(OCC4CCCO4)c(C(N)=O)s3)c2cc1OC (centres unmarked) [GSK204607],0%
5,Cc1cccc(-c2nc(-c3ccc(S(C)(=O)=O)cc3)sc2-c2ccnc(NCCc3ccccc3)c2)c1,0%
6,COC(=O)c1c(-c2ccccc2)c2cc(C(=O)O)ccc2c(=O)n1Cc1ccccc1,0%
7,Cl.Oc1ccc(-c2nc(-c3ccccc3)[nH]c2-c2ccncc2)cc1 [SB-428218],0%
8,CC(=O)Nc1nc2cnc(Nc3cc(NC(=O)c4cccc(CCC#N)c4)ccc3C)nc2s1,0%
9,CSc1nn2c(=O)cc(N3CCOCC3)nc2n1Cc1cccc(C(F)(F)F)c1C [GSK2363608],0%
10,O=C(Nc1n[nH]c2nc(-c3nccs3)c(Br)cc12)C1CCCC1 [SB-742609],0%
11,CCn1c(-c2ccccn2)nc2cnccc21 [SB-736398],0%
12,NC(=O)c1nnc2ccccc2c1N,11%
13,COc1ccc(Nc2nccc(NCCNC(=O)Nc3ccccc3F)n2)cc1 [GSK1379901],0%
14,Cc1cc(N2Cc3ccccc3C2)nc(Nc2ccc(S(=O)(=O)N3CCOCC3)cc2)n1.Cl [GSK1669917],0%
